# Source: ChEMBL document CHEMBL3433997, “St. Jude Leishmania screening dataset” (2016)
# Assays:
# Type in all cases: functional
# [1] = target: Solute carrier family 2, facilitated glucose transporter member 1 (Homo sapiens) (UniProt P11166); experiment: ST_JUDE_LEISH: Cytotoxicity at 2uM final concentration against transgenic Leishmania Mexicana promastigotes LmGLUT1 that are glucose transport deficient and complemented with the human glucose transporter GLUT1. Activity is measured by DNA content using SYBR green in vitro
# [2] = target: Hexose transporter 1 (Plasmodium falciparum) (UniProt O97467); experiment: ST_JUDE_LEISH: Cytotoxicity at 2uM final concentration against transgenic Leishmania Mexicana promastigotes LmPfHT that are glucose transport deficient and complemented with the Plasmodium falciparum hexose transporter. Activity is measured by DNA content using SYBR green in vitro
# [3] = target: Glucose transporter (Leishmania mexicana) (UniProt O61059); experiment: ST_JUDE_LEISH: Cytotoxicity at 2uM final concentration against transgenic Leishmania Mexicana promastigotes LmGT2 that are glucose transport deficient and complemented with the L. Mexicana glucose transporter 2. Activity is measured by DNA content using SYBR green in vitro
# Sequence of Solute carrier family 2, facilitated glucose transporter member 1 (Homo sapiens) (P11166 whole entry): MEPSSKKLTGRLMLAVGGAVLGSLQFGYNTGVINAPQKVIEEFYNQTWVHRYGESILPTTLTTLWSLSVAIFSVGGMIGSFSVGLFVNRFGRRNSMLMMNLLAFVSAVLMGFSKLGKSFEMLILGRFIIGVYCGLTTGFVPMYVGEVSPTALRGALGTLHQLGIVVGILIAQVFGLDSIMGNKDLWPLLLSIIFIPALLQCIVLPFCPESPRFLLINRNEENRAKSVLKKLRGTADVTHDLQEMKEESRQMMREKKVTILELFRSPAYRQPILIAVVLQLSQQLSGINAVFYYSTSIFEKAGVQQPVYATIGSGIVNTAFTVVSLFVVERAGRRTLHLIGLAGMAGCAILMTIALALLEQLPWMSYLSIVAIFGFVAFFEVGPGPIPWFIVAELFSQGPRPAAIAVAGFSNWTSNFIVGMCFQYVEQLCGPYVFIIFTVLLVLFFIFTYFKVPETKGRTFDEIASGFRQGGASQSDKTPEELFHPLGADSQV
Structure (SMILES),inhibition [1] [%],inhibition [2] [%],inhibition [3] [%]
Cc1cc(C(=O)CN2C(=O)NC3(CCOc4ccccc43)C2=O)c(C)n1Cc1ccco1 (stereo unspecified),5.85,4.77,3.86
CN1CCN(c2nc(NCCNc3ccc([N+](=O)[O-])cc3)c3ccccc3n2)CC1,0.92,0.91,0.54
Cc1cccc2nc(-c3ccc(-c4cccc(CNCCCNS(C)(=O)=O)c4)s3)[nH]c12,0.75,2.35,-2.06
O=C(Nc1cccnc1)c1cc(-c2cccnc2)nc2ccc(Br)cc12,7.01,1.51,-1.18
COc1ccc(C2CC(=O)C3=C(C2)NC(C)=C(C(=O)OC2CCCC2)C3c2ccc(O)cc2)cc1OC (stereo unspecified),-0.48,0.53,0.39
COc1cc2c(C3CCN(CC4CCC(NC(=O)/C=C/c5ccc(Cl)c(Cl)c5)CC4)CC3)c[nH]c2cn1 (stereo unspecified),9.19,8.02,7.96
CC(=O)Nc1ccc(CN2CCc3ccc(NS(=O)(=O)c4ccc(-c5cccc(C(F)(F)F)c5)cc4)cc3CC2)s1,2.54,2.18,3.46
Nc1cccc(CNCc2ccc(-c3cccc(-c4nc5cc(F)ccc5[nH]4)c3)cc2)c1,-0.29,-1.11,-1.93
O=C(NCCCCCN1CCC(c2c[nH]c3ccccc23)CC1)c1ccc(Cl)c(Cl)c1,2.42,4.92,2.52
COc1ccc2ncc(F)c(CCN3CCC[C@H](CNCc4ccc5c(n4)NC(=O)CS5)C3)c2n1,5.76,5.3,0.75
COc1cc2nc(N(C)C)nc(Nc3ccc4c(cnn4Cc4ccccc4)c3)c2cc1OC,-0.58,-0.17,2.85
CN(C)CCNc1nccc(N2CCc3ncnc(Nc4ccc(OCc5cccc(F)c5)c(Cl)c4)c3C2)n1,20,28.4,3.49
O=C(/C=C/c1ccc(Cl)c(Cl)c1)NCCCCCCN1CCN(C(=O)Nc2ccc(Cl)c(C(F)(F)F)c2)CC1,4.18,4.06,-1.95
Cc1cc(N[C@@H](Cc2ccccc2)C(=O)NCc2cccs2)nc(NCCc2ccc(F)cc2)n1,8.62,8.93,4.14
CCOc1cc(NC(=O)Nc2ccnc3ccccc23)cc(OC)c1,12.6,10.5,7.94
COc1ccc(-c2cc(-c3nc4cc(C(=O)N5CCOCC5)ccc4[nH]3)c(=O)n(C)c2)cc1OC,2.76,0.74,0.91

Structure (SMILES),inhibition [1] [%],inhibition [2] [%],inhibition [3] [%]
O=C(Nc1ccc(Cl)c(-c2nc3ccccc3[nH]2)c1)c1ccc(-c2ccc(Cl)cc2)o1,2.63,4.17,1.89
Cc1nn(-c2cccc(Cl)c2)c2c1C(C(=O)c1ccc3c(c1)OCO3)CC(=O)N2 (stereo unspecified),-2.6,-0.95,-2.87
COCCCNC(=O)C1CCN(C(c2ccc(Cl)cc2)c2ccc(Cl)cc2)CC1,2.3,3.44,4.61
O=C(/C=C/c1ccc(Cl)c(Cl)c1)NCC[C@@H]1C[C@H]1CCN1CCC(c2c[nH]c3ccccc23)CC1,9.6,8.4,6.24
Oc1ccc(CN2CCC(N3CCN(CCc4ccccc4)CC3)C(O)C2)cc1Cl (stereo unspecified),1.3,-0.2,2.61
CN1CCN(S(=O)(=O)c2cccc(Nc3nccc(N(C)c4ccc5c(c4)nc(NC(=O)c4cccs4)n5C)n3)c2)CC1,-0.55,0.27,1.49
COCC(=O)Nc1nc2ccccc2[nH]1,2.56,2.67,2.36
COc1ccc2nc(C)cc(Nc3ccc(Oc4ccc5ccccc5c4)c(Cl)c3)c2c1,7.14,7.63,1.45
Cc1cc(NC(=O)Nc2cccc(Cl)c2Cl)c2ccccc2n1,6.15,6.44,2.66
Cc1nn(-c2ccccc2)c2sc(C(=O)N(CCCN(C)C)c3nc(-c4ccccc4)cs3)cc12,1.15,3.31,0.07
COc1ccc2c(NN=Cc3ccc(Cl)cc3)ccnc2c1,3.12,2.42,4.63
CCOC(=O)c1nc(-c2cccnc2)[nH]c1NC(=S)NCc1ccccc1,1.58,0.92,3.75
CCCCCCCN(Cc1ccc(OC(C)(C)C(=O)OCC)cc1)C(=O)Nc1ccc(Cl)cc1OCC,3.65,0.95,3.11
N#Cc1ccc(CN2CCC(Oc3ccc(NC(=O)c4ccco4)cc3Cl)C2)cc1 (stereo unspecified),3.53,0.89,-0.68
CN(CCCN(C)c1cc(NC(=O)c2ccc(F)cc2)ccn1)Cc1cccc(O)c1,-1.12,-0.11,-0.03
O=C1CSc2ccc(CNC3CCN(CCc4c(Cl)cnc5ccc(Cl)cc45)CC3)nc2N1,0.88,-0.05,-1.85
